Results taken from PubChem BioAssay (NCATS).
Results filed as inconclusive are left out. Active and inactive are the calls of the source. Calls follow the shape of the dose curve; as a rule, active = well fitted curve in the direction sought with a large enough effect; inconclusive = small, poorly fitted or top-dose-only effect, or another doubt; inactive = no such curve, though single readings can be large; an effect the other way counts as inactive or inconclusive.

What was measured:
[1] = Cellular Toxicity (caspase-3) Mesangial (AID 660); settings: mesangial cells, normalized: DMSO 0%, 100 µM tamoxifen 100%; at 91.7 µM (top of the series);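 also: combined caspase 3 and 7 activity read by Caspase-Glo luminescence; cells exposed to compound for 16 h before the caspase read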
In short: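 Seed cells derived from normal human renal glomeruli, incubate 5 h, add compounds across concentrations and incubate 16 h at 37 °C. Caspase 3/7 activation is then quantified by luciferase light, with AC50 derived by Hill modeling.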

[2] = Cellular Toxicity (caspase-3) SK-N-SH (AID 661);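 also: 0% = DMSO basal and 100% = 10 µM staurosporine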
In short: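 Cells were seeded and incubated 5 hr at 37 °C, dosed with compound over a concentration range for 16 hr, then given Caspase-Glo 3/7 reagent for 1 hr at room temperature before luminescence reading.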

[3] = Cellular Toxicity (caspase-3) H-4-II-E (AID 663); settings: H-4-II-E rat hepatoma, scaled: DMSO 0%, 100 µM tamoxifen 100%; at 92.2 µM (top of the series);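 also: cells exposed to compound for 16 hr before readout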
In short: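 Caspase 3/7 activation measured by luminescent aminoluciferin substrate cleavage after 16 hr compound treatment of H-4-II-E cells in complete medium. Increase normalized between DMSO (basal) and 100 uM tamoxifen (100%); Hill-equation AC50 from concentration-response.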

[4] = Cellular Toxicity (caspase-3) Hek293 (AID 664); settings: HEK293 caspase-3 activation, DMSO = 0%, 100 µM tamoxifen = 100%; at 92.2 µM (top of the series);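 also: cells exposed to compound for 16 h at 37 °C before readout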
In short: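 qHTS, HEK293 (human embryonic kidney), 16 h cpd exposure in complete medium. Caspase-3/7 activation = luminescence increase; normalized to DMSO/100 uM tamoxifen; Hill-fit AC50.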

[5] = Cellular Toxicity (caspase-3) N2a (AID 665);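 also: compound exposure lasted 16 h at 37 °C before readout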
In short: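 Caspase-3/7 activation, measured as increased luminescence from aminoluciferin release, is quantified in mouse N2a cells exposed to compounds for 16 h. Values are normalized to DMSO and 10 uM staurosporine, with AC50 derived by Hill modelling.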

[6] = Cellular Toxicity (caspase-3) NIH 3T3 (AID 666);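 also: caspase signal read after 16 h compound exposure; 0% = DMSO basal and 100% = 100 µM tamoxifen stimulation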
In short: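 Cells were plated at 1000 per well and incubated 5 hr at 37°C, then compound was added for 16 hr. Caspase-Glo 3/7 reagent followed for 20 min at room temperature before luminescence was read.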

[7] = Cellular Toxicity (caspase-3) Renal Proximal Tubule (AID 667); settings: Potency: caspase-3 activation;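 also: cells exposed to compound for 16 hours at 37 °C before detection; 0% = DMSO basal and 100% = 10 µM staurosporine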
In short: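 In qHTS format, rat primary proximal tubule cells seeded at 1000 per well are exposed to compounds for 16 hours at 37 °C. An increase in Caspase-Glo 3/7 luminescence indicates caspase activation.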

[8] = target: Cytochrome P450 3A4 (Homo sapiens) (UniProt P08684); assay: qHTS Assay for Activators of Cytochrome P450 3A4 (AID 885); also: nearly all actives have a fitted effect of over 65% in size
Sequence of Cytochrome P450 3A4 (Homo sapiens) (P08684 whole entry, looked up): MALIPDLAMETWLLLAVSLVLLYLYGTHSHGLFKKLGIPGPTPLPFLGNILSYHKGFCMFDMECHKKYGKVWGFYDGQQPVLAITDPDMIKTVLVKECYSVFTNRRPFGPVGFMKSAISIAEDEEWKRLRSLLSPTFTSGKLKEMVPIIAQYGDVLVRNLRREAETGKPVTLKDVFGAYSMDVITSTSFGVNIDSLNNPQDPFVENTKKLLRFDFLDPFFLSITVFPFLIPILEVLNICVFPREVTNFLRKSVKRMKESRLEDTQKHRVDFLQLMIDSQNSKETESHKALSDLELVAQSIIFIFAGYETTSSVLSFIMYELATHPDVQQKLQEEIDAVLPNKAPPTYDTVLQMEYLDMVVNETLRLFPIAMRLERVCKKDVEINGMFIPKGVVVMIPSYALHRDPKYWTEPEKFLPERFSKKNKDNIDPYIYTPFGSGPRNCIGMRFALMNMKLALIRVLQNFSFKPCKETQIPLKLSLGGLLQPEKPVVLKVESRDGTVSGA
In short: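 Luminescent readout of luciferin formed from 25 uM Luciferin-PPXE (KM level) by 20 nM CYP3A4 in 200 mM KPO4, with 60 min NADPH-driven reaction at room temperature after 10 min compound exposure. Ketoconazole (57 uM) defined 100% inhibition.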

[9] = Cell Viability - LYMP2-001 (AID 921);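 also: cells exposed to compound for 24 h at 37 °C; 0% = DMSO only and full inhibition = tetraoctylammonium bromide control wells; nearly all actives have a fitted effect of over 70% in size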
In short: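 qHTS, 1536-well; lymphoblastoid cells, 24 hr compound, 37 C; ATP by CellTiter-Glo, 30 min RT; luminescence; Hill-fit AC50.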

[10] = MultiTox-Fluor Cytotoxicity Assay - LYMP1-001 - Dead Cells (AID 946)
In short: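 Cytotoxicity as increased dead-cell protease fluorescence (bis-AAF-R110, 485/520 nm), read 60 min after MultiTox-Fluor reagent. Human lymphoblastoid line exposed 16 h; Hill-fitted AC50, with DMSO as 0% and 15 uM tetraoctylammonium bromide as 100%.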

[11] = MultiTox-Fluor Cytotoxicity Assay - LYMP1-001 - Live Cells (AID 947);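 also: 0% = DMSO only and full inhibition = tetraoctylammonium bromide control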
[12] = Cell Viability - LYMP1-002 - Assay at 16 hr (AID 948);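 also: 0% = DMSO alone and full effect = 92 µM tetraoctylammonium bromide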
In short: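 Acute cytotoxicity is scored as a concentration-dependent fall in intracellular ATP in a human lymphoblastoid line (LYMP1-002) after 16 hr compound exposure at 37 C, measured by luciferase luminescence.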

[13] = MultiTox-Fluor Cytotoxicity Assay - LYMP1-002 - Live Cells (AID 955); also: % is scaled to controls: 0 for no effect and ±100 for the full control effect
In short: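 Cells were seeded at 2500 per well and incubated 5 hr. Compounds were then added for 16 hr at 37 C, followed by MultiTox-Fluor reagent for 60 min at room temperature and fluorescence reading of viable-cell protease signal.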

[14] = MultiTox-Fluor Cytotoxicity Assay - LYMP1-003 - Dead Cells (AID 961); also: nearly all actives have a fitted effect of over 70% in size
In short: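 Dead-cell protease release, detected as bis-AAF-R110 fluorescence at 485/520 nm, was measured in LYMP1-003 cells after 16 h compound treatment at 37 C. AC50 values came from Hill-modeled qHTS curves normalized to DMSO (0%) and 15 uM tetraoctylammonium bromide (100%).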

[15] = MultiTox-Fluor Cytotoxicity Assay - LYMP1-003 - Live Cells (AID 962);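 also: 0% = DMSO only and full loss = 92 µM tetraoctylammonium bromide; cytotoxic hits lower the live-cell protease signal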
In short: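 Acute cytotoxicity is scored as a drop in live-cell protease activity in human lymphoblastoid LYMP1-003 cells after 16 hr compound exposure at 37 C. AC50 values come from Hill-equation modelling of concentration-response data.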

[16] = Cell Viability - LYMP1-003 - Assay at 24 hr (AID 963);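 also: plate controls were DMSO only for no effect and tetraoctylammonium bromide positive control for full effect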
In short: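 Cytotoxicity is scored as a concentration-dependent fall in ATP-linked luciferase signal in human lymphoblastoid LYMP1-003 cells treated 24 hr at 37 C in complete culture medium.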

[17] = Cell Viability - LYMP2-003 (AID 965);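 also: cells exposed to compounds for 24 h before reading; 0% = DMSO only and full effect = 92 µM tetraoctylammonium bromide; nearly all actives have a fitted effect of over 50% in size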
In short: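 Acute cytotoxicity is scored as a concentration-dependent drop in intracellular ATP, measured by luciferase luminescence in human lymphoblastoid cells treated for 24 hours at 37 C. AC50 values derive from Hill-equation modelling.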

[18] = target: Cytochrome P450 3A4 (Homo sapiens) (UniProt P08684); assay: qHTS Assay for Inhibitors and Substrates of Cytochrome P450 3A4 (AID 884); also: % is scaled to controls: 0 for no effect and ±100 for the full control effect; nearly all actives have a fitted effect of over 50% in size
In short: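 Luminescent readout of luciferin produced by CYP3A4 (20 nM) dealkylation of Luciferin-PPXE, 25 uM (its KM). NADPH-driven reaction ran 60 min at RT after 10 min compound preincubation; data scaled to 57 uM ketoconazole as 100% inhibition.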

[19] = MultiTox-Fluor Cytotoxicity Assay - LYMP1-002 - Dead Cells (AID 960); also: nearly all actives have a fitted effect of over 60% in size
In short: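 Cells were plated, rested 5 hr, then treated with compound dilution series for 16 hr at 37 C. After adding substrate reagent and 60 min at room temperature, dead-cell protease fluorescence gave concentration-response curves fitted by the Hill equation.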

[20] = Cell Viability - LYMP1-003 - Assay at 40 hr (AID 964); also: % is scaled to controls: 0 for no effect and ±100 for the full control effect; nearly all actives have a fitted effect of over 60% in size
In short: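 Luminescent ATP signal (CellTiter-Glo) served as the viability read-out after 40 hr compound treatment of human lymphoblastoid LYMP1-003 cells at 37 C. Decreases in ATP were fitted with the Hill equation to give AC50.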

COc1cccc2sc(N)nc12
inactive: caspase-3 activation [1] 1.13% | outcome [2] | caspase-3 activation [3] 0.718% | caspase-3 activation [4] -1.25% | outcome [5] | outcome [6] | Potency [7] | outcome [8] | Potency [9] | outcome [10] | outcome [11] | outcome [12] | outcome [13] | Potency [14] | Potency [15] | Potency [16] | Potency [17]

C=C(C)C(=O)OCCCCCC
inactive: caspase-3 activation [1] 0.76% | outcome [2] | caspase-3 activation [3] 0.664% | caspase-3 activation [4] -0.643% | outcome [5] | Potency [7] | Potency [18] | Potency [9] | outcome [10] | outcome [12] | outcome [13] | outcome [19] | Potency [14] | Potency [15] | Potency [16] | Potency [17]

COc1ccc(N)c(OC)c1
inactive: caspase-3 activation [1] 0.311% | outcome [2] | caspase-3 activation [3] 1.91% | caspase-3 activation [4] -1.28% | outcome [5] | outcome [6] | Potency [7] | outcome [8] | outcome [10] | outcome [11] | outcome [12] | outcome [13] | outcome [19] | Potency [14] | Potency [15] | Potency [16] | Potency [20] | Potency [17]

CCOc1cc(OCC)c(C(C)=O)cc1OCC
inactive: caspase-3 activation [1] -0.248% | outcome [2] | caspase-3 activation [3] 0.345% | caspase-3 activation [4] -0.553% | outcome [5] | outcome [6] | Potency [7] | outcome [8] | Potency [9] | outcome [10] | outcome [11] | outcome [12] | outcome [13] | Potency [14] | Potency [15] | Potency [16] | Potency [20] | Potency [17]

Nc1cccc([N+](=O)[O-])c1
inactive: caspase-3 activation [1] -0.828% | outcome [2] | caspase-3 activation [3] 0.491% | caspase-3 activation [4] 0.377% | outcome [5] | Potency [7] | Potency [18] | outcome [10] | outcome [11] | outcome [12] | outcome [13] | outcome [19] | Potency [14] | Potency [15] | Potency [16] | Potency [20] | Potency [17]

Cc1cc(C2(c3cc(C)c(O)cc3C)OS(=O)(=O)c3ccccc32)c(C)cc1O
inactive: caspase-3 activation [1] -0.0933% | outcome [2] | caspase-3 activation [3] 2.61% | caspase-3 activation [4] 4.58% | outcome [5] | outcome [6] | Potency [7] | outcome [8] | outcome [10] | outcome [11] | outcome [12] | outcome [13] | Potency [14] | Potency [15] | Potency [16] | Potency [20] | Potency [17]

COc1cccc(N)c1
inactive: caspase-3 activation [1] 2% | outcome [2] | caspase-3 activation [3] 4.32% | caspase-3 activation [4] 7.74% | outcome [5] | outcome [6] | Potency [7] | outcome [8] | Potency [9] | outcome [10] | outcome [11] | outcome [12] | outcome [13] | Potency [14] | Potency [15] | Potency [16] | Potency [20] | Potency [17]

C=C(C)C1CC=C(C)C(OC(C)=O)C1 (stereo unspecified)
inactive: caspase-3 activation [1] -0.114% | outcome [2] | caspase-3 activation [3] 2.65% | caspase-3 activation [4] 1.35% | outcome [5] | Potency [7] | Potency [18] | Potency [9] | outcome [10] | outcome [11] | outcome [12] | outcome [19] | Potency [14] | Potency [16] | Potency [20] | Potency [17]

Cc1cc(C)cc(O)c1
inactive: caspase-3 activation [1] -0.0828% | outcome [2] | caspase-3 activation [3] -0.413% | caspase-3 activation [4] 0.338% | outcome [5] | Potency [7] | Potency [18] | Potency [9] | outcome [10] | outcome [11] | outcome [12] | outcome [13] | outcome [19] | Potency [14] | Potency [15] | Potency [16] | Potency [20] | Potency [17]

C=CCn1c(=O)n(CC=C)c(=O)n(CC=C)c1=O
inactive: caspase-3 activation [1] -1.07% | outcome [2] | caspase-3 activation [3] 0.22% | caspase-3 activation [4] -1.6% | outcome [5] | outcome [6] | Potency [7] | Potency [9] | outcome [10] | outcome [11] | outcome [12] | outcome [13] | outcome [19] | Potency [14] | Potency [15] | Potency [16] | Potency [17]

CC/C=C/C#N
inactive: caspase-3 activation [1] -0.969% | outcome [2] | caspase-3 activation [3] 0.211% | caspase-3 activation [4] 1.85% | outcome [5] | Potency [7] | Potency [18] | Potency [9] | outcome [10] | outcome [11] | outcome [12] | outcome [13] | outcome [19] | Potency [14] | Potency [15] | Potency [16] | Potency [20] | Potency [17]

O=[N+]([O-])c1ccc(Cl)cc1Cl
inactive: caspase-3 activation [1] 0.652% | outcome [2] | caspase-3 activation [3] 1.21% | caspase-3 activation [4] 1.91% | outcome [5] | Potency [7] | Potency [18] | outcome [10] | outcome [11] | outcome [12] | outcome [13] | outcome [19] | Potency [14] | Potency [16] | Potency [20]

Nc1ccc(Cl)cc1[N+](=O)[O-]
inactive: caspase-3 activation [1] 0.0963% | outcome [2] | caspase-3 activation [3] -0.0414% | caspase-3 activation [4] 1.61% | outcome [5] | Potency [7] | Potency [18] | Potency [9] | outcome [10] | outcome [11] | outcome [12] | outcome [13] | outcome [19] | Potency [14] | Potency [16] | Potency [20] | Potency [17]

CCCCOCCOCCSC#N
inactive: caspase-3 activation [1] -0.616% | outcome [2] | caspase-3 activation [3] 0.183% | caspase-3 activation [4] -2.09% | outcome [5] | Potency [7] | Potency [18] | Potency [9] | outcome [10] | outcome [11] | outcome [12] | outcome [19] | Potency [14] | Potency [16] | Potency [20] | Potency [17]

Cc1ccc2nc(-c3ccc(N)cc3)sc2c1S(=O)(=O)O
inactive: caspase-3 activation [1] -3.9% | outcome [2] | caspase-3 activation [3] -4.87% | caspase-3 activation [4] -8.94% | outcome [5] | Potency [7] | outcome [8] | Potency [9] | outcome [10] | outcome [11] | outcome [12] | outcome [13] | outcome [19] | Potency [14] | Potency [15] | Potency [16] | Potency [20] | Potency [17]
